According to PubChem BioAssay (Tox21):
Inconclusive results are not listed. The source made the active and inactive calls. Unless noted, calls follow the shape of the dose curve; as a rule, active = well fitted curve in the direction sought with a large enough effect in the repeat runs; inconclusive = weak or mixed curves; inactive = no such curve, though single readings can be large; an effect the other way counts as inactive or inconclusive.

Columns and labels:
[1] = qHTS assay to identify small molecule HDAC inhibitors - cell viability counter screen (AID 1259365); also: series mostly up to about 92 µM; nearly all actives have a fitted effect of over 50% in size
Procedure, shortened: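 Viability readout: CellTiter-Glo luminescence. Wild-type HCT-116 cells, 2hr compound treatment following overnight attachment at 37 C.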

[2] = qHTS assay to identify small molecule agonists of the sonic hedgehog signaling (Shh) pathway - cell viability counter screen (AID 1259366); also: nearly all actives have a fitted effect of over 50% in size
Procedure, shortened: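 Viability measured fluorometrically (CellTiter-Fluor, 1hr, 37C) in 3T3 Gli1-Luc reporter cells after 23hr compound exposure within a 24hr incubation at 37C/5% CO2.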

[3] = qHTS assay to identify small molecule antagonists of the sonic hedgehog signaling (Shh) pathway - cell viability counter screen (AID 1259367); also: nearly all actives have a fitted effect of over 55% in size
Procedure, shortened: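 Using CellTiter-Fluor, viability of Gli1-Luc reporter 3T3 cells is read by fluorescence in the wells used for the Shh luciferase assay. Treatment lasts 23 hr with conditioned medium, then reagent 1 hr at 37C.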

[4] = qHTS assay to identify small molecule agonists of the sonic hedgehog signaling (Shh) pathway (AID 1259368; calls by dose curve;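 also: NIH/3T3-derived 3T3Gli1-Luc cells carrying a stable Gli1-driven firefly luciferase reporter; series mostly up to about 92 µM; nearly all actives have a fitted effect of over 15% in size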)
Procedure, shortened: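 Luminescent signal was taken as a measure of Gli1-controlled luciferase expression in stably transfected NIH/3T3-derived cells that had been treated for 24 hr with compounds delivered in DMSO.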

[5] = qHTS assay to identify small molecule antagonists of the sonic hedgehog signaling (Shh) pathway (AID 1259369; calls by dose curve; also: nearly all actives have a fitted effect of over 45% in size)
Procedure, shortened: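 Screening used 3T3Gli1-Luc cells at 2,000 per well, compounds delivered in DMSO, and conditioned medium as agonist stimulus; plates incubated 24hr at 37 C and 5% CO2 before a 30min luciferase step.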

[6] = target: Estrogen receptor beta (Homo sapiens) (UniProt Q92731); assay: qHTS assay to identify small molecule antagonists of the estrogen receptor beta (ER-beta) signaling pathway (AID 1259378; active = well fitted inhibition curve with a large enough effect in the signal ratio in the repeat runs, not every such curve was filed as active; the % refers to the signal ratio)
Procedure, shortened: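 Antagonist mode: compounds added to beta-lactamase reporter HEK293T ER-beta-UAS cells stimulated with E2 (1nM final), 16 hr at 37C. LiveBLAzer B/G FRET substrate, 2 hours room temperature, fluorescence read-out.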

[7] = qHTS assay to identify small molecule agonists of the androgen receptor (AR) signaling pathway in the presence of an antagonist - cell viability counter screen (AID 1259379);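 also: MDA-kb2 human breast cancer cells carrying an MMTV luciferase reporter; series mostly up to about 92 µM; nearly all actives have a fitted effect of over 25% in size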
Procedure, shortened: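 In MDA-kb2 cells (human breast carcinoma, MMTV-luciferase), compounds at 15 concentrations plus 3.0uM nilutamide; 16 hr, 37C, 0% CO2; CellTiter-Fluor fluorescence read for viability.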

[8] = qHTS assay to identify small molecule agonists of the estrogen receptor beta (ER-beta) signaling pathway - cell viability counter screen (AID 1259380); also: nearly all actives have a fitted effect of over 30% in size
Procedure, shortened: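 Viability of ER-beta-UAS-bla HEK293T cells was determined by CellTiter-Glo luminescence following 16 hr treatment with test compounds at 37C.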

[9] = target: Androgen receptor (Homo sapiens) (UniProt P10275); assay: qHTS assay to identify small molecule agonists of the androgen receptor (AR) signaling pathway in the presence of an antagonist (AID 1259381; calls by dose curve; also: nearly all actives have a fitted effect of over 15% in size)
Procedure, shortened: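 Here, 15-concentration compound series were pin-transferred onto MDA-kb2 MMTV-luciferase cells already dosed with nilutamide (3.0uM final). After 16hr at 37C, ONE-Glo was added and luminescence read 30min later at room temperature.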

[10] = qHTS assay to identify small molecule antagonists of the estrogen receptor beta (ER-beta) signaling pathway - cell viability counter screen (AID 1259382);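 also: HEK293T cells carrying ER-beta-UAS-bla reporter stimulated with estradiol; series mostly up to about 92 µM; nearly all actives have a fitted effect of over 55% in size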
Procedure, shortened: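 Tox21 10K library tested in qHTS format on ER-beta-bla HEK293T cells stimulated with 1nM E2; 16 hr treatment at 37C. Same-well CellTiter-Glo luminescence served as the cell viability measure.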

[11] = qHTS assay to identify small molecule agonists or antagonists of the thyroid stimulating hormone receptor (TSHR) signaling pathway - wild type cell line counter screen (AID 1259384; calls by dose curve)
Procedure, shortened: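 Counter screen in untransfected Hek293: compounds (15-point titration, triplicate) plus phosphodiesterase inhibitor Ro20-1724 added after 18 h plating; 30 min RT. Intracellular cAMP via competitive d2/cryptate immunoassay, 1 h incubation.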

[12] = target: Thyrotropin receptor (Homo sapiens) (UniProt P16473); assay: qHTS assay to identify small molecule antagonists of the thyroid stimulating hormone receptor (TSHR) signaling pathway (AID 1259385; calls by dose curve; also: nearly all actives have a fitted effect of over 20% in size)
Procedure, shortened: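 Antagonist mode: compound-treated TSHR-expressing HEK293 cells were stimulated with 1.5 ng/mL TSH (final) in presence of Ro20-1724 for 30 min at RT. HTRF cAMP detection after 1 h; each compound tested at 15 concentrations, triplicate.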

[13] = qHTS assay to identify small molecule agonists of the estrogen receptor alpha (ER-alpha) signaling pathway in the presence of an antagonist - cell viability counter screen (AID 1259386);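 also: series mostly up to about 92 µM; cells exposed to compounds for 22 h at 37 °C before the viability read; nearly all actives have a fitted effect of over 30% in size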
Procedure, shortened: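 Fluorescent CellTiter-Fluor viability signal from VM7Luc4E2 cells, with the reagent added during the final hour of a 22hr compound exposure at 37C in the presence of 10.0nM ICI-182,780.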

[14] = target: Progesterone receptor (Homo sapiens) (UniProt P06401); assay: qHTS assay to identify small molecule agonists of the progesterone receptor (PR) signaling pathway (AID 1346784; calls by dose curve; also: nearly all actives have a fitted effect of over 30% in size)
Procedure, shortened: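 Agonist mode, quantitative HTS format in a HEK 293T line expressing a UAS-controlled beta-lactamase reporter; 16 hr compound exposure at 37C in 2% charcoal-stripped FBS, then LiveBLAzer B/G FRET fluorescence.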

[15] = target: Progesterone receptor (Homo sapiens) (UniProt P06401); assay: qHTS assay to identify small molecule antagonists of the progesterone receptor (PR) signaling pathway (AID 1346795; active = well fitted inhibition curve with a large enough effect in the signal ratio in the repeat runs, not every such curve was filed as active; the % refers to the signal ratio; also: potency is read from the fitted curve at half-maximal effect)
Procedure, shortened: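 HEK293T PR-UAS-bla reporter cells in charcoal-stripped serum (2%) received compound after a 6 hr settling period, followed by R5020 agonist at 1 nM final; 16 hr incubation preceded the FRET substrate step and fluorescence measurement.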

[16] = qHTS assay to identify small molecule antagonists of the progesterone receptor (PR) signaling pathway - cell viability counter screen (AID 1346798); also: series mostly up to about 92 µM; nearly all actives have a fitted effect of over 50% in size
Procedure, shortened: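 Same-well multiplex: after 16 hr at 37C with compound and R5020 stimulation, HEK293T cells carrying a UAS-bla reporter received LiveBLAzer substrate (2 hr RT), then CellTiter-Glo (30 min RT) for luminescent viability.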

[17] = qHTS assay to identify small molecule antagonists of the TGF-beta/Smad signaling pathway - cell viability counter screen (AID 1346824); also: nearly all actives have a fitted effect of over 50% in size
Procedure, shortened: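 Cytotoxicity counter-screen run in the same wells as the beta-lactamase Smad reporter read: CellTiter-Glo luminescence after 30 min at room temperature. HEK 293T SBE-bla cells had 5 hr compound exposure at 37 C with TGF-beta1 (0.25 ng/mL stock).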

[18] = target: Estrogen receptor (Homo sapiens) (UniProt P03372); assay: qHTS assay to identify small molecule agonists of the estrogen receptor alpha (ER-alpha) signaling pathway in the presence of an antagonist (AID 1259383; calls by dose curve; also: top concentration of the series differs between compounds; nearly all actives have a fitted effect of over 15% in size)
Procedure, shortened: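 In VM7Luc4E2 cells, 4,000 per well, compounds at 15 concentrations were co-incubated 22hr at 37C with 10.0nM final ICI-182,780. Luminescence from the stably transfected 4×ERE-luciferase reporter was recorded 30min after ONE-Glo addition.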

[19] = qHTS assay to identify small molecule agonists of the progesterone receptor (PR) signaling pathway - cell viability counter screen (AID 1346799; calls by dose curve; also: nearly all actives have a fitted effect of over 45% in size)
Procedure, shortened: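 Counter screen for cytotoxicity: compound-treated PR-UAS-bla HEK293T cells (16 hr, 37C, 5% CO2) were assayed with CellTiter-Glo, luminescence measured after 30 min at room temperature.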

Measured: Potency

Thyrotropin receptor (Homo sapiens), sequence (P16473 whole entry, looked up): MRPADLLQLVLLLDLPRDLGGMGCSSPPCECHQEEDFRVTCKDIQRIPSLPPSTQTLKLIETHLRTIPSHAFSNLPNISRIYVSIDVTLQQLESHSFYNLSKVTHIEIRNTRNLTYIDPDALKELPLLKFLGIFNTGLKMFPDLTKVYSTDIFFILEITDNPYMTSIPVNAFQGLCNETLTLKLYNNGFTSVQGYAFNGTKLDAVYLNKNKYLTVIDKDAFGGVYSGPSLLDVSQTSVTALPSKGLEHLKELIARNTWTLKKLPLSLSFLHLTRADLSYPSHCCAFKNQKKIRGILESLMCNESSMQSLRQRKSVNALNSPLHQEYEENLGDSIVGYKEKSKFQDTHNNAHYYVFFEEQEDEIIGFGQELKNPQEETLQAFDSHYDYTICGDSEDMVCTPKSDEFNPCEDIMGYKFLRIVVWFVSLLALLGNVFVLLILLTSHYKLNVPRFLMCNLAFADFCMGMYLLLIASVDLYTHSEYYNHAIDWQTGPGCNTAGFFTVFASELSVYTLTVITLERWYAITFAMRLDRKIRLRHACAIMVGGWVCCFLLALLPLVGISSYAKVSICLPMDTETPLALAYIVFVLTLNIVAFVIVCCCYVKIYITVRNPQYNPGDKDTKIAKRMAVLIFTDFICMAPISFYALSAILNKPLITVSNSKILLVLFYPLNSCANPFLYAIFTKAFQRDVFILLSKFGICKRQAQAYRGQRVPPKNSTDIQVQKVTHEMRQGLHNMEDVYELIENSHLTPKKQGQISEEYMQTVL
Estrogen receptor (Homo sapiens), sequence (P03372 whole entry, looked up): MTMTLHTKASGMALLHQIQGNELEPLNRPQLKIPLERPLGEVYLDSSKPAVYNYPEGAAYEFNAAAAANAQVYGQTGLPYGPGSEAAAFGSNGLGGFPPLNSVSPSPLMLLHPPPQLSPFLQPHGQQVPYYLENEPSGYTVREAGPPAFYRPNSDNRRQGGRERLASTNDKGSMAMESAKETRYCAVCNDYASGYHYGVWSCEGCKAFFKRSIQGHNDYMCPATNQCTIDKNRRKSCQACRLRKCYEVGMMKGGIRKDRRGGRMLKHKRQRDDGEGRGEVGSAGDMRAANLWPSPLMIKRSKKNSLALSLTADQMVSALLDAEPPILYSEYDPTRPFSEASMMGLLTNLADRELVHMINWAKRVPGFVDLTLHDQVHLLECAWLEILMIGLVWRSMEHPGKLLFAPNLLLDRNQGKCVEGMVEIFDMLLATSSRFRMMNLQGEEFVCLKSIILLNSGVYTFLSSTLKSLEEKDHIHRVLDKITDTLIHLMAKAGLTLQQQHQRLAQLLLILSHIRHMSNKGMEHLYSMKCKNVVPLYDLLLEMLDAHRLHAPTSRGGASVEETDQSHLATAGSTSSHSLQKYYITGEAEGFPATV
Progesterone receptor (Homo sapiens), sequence (P06401 whole entry, looked up): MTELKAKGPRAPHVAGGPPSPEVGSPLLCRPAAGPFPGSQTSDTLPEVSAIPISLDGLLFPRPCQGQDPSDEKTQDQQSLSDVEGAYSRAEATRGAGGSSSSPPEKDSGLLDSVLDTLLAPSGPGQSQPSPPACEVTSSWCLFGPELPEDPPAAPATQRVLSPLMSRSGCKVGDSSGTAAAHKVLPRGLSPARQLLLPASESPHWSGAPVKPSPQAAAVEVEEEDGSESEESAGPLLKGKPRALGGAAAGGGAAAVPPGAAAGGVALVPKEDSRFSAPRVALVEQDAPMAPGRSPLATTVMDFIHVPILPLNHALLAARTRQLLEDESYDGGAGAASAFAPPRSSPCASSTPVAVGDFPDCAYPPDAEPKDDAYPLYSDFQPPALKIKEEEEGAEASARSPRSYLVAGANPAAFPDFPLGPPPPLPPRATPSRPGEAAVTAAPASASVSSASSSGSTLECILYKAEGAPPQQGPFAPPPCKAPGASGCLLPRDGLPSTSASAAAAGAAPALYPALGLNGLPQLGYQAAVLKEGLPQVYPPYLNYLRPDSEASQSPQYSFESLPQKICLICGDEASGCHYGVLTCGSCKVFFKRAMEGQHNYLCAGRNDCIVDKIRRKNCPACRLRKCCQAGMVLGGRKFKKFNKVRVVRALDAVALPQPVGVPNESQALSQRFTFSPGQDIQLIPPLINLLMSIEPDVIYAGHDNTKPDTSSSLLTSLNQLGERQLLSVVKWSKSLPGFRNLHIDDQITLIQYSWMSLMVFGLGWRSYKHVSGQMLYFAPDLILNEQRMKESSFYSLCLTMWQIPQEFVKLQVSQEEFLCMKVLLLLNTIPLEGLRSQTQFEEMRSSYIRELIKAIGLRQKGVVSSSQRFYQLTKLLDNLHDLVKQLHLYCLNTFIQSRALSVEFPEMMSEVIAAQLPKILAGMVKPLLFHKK
Androgen receptor (Homo sapiens), sequence (P10275 whole entry, looked up): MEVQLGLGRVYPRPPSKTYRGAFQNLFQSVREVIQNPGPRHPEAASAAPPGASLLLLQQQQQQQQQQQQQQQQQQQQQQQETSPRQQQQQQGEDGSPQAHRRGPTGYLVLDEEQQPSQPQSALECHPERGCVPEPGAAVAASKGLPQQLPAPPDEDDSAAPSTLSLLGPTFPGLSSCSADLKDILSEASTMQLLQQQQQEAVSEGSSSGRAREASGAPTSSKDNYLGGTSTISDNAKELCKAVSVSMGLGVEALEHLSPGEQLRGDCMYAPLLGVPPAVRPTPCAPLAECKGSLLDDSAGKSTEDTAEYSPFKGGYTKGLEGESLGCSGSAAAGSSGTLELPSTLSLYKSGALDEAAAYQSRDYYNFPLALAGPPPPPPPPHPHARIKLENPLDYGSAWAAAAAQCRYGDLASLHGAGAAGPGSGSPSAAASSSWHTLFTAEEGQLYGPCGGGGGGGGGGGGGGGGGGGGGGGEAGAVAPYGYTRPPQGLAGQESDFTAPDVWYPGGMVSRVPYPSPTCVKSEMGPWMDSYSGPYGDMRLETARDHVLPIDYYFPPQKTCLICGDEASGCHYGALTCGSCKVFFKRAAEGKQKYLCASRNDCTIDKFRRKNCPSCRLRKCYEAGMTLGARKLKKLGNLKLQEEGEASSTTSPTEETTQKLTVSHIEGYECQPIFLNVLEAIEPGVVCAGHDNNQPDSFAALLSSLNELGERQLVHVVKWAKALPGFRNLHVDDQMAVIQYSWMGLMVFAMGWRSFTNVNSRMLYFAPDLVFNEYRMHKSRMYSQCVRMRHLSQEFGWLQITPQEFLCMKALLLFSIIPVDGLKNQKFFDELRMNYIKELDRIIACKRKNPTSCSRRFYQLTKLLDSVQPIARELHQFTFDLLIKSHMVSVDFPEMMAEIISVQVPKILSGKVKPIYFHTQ
Estrogen receptor beta (Homo sapiens), sequence (Q92731 whole entry, looked up): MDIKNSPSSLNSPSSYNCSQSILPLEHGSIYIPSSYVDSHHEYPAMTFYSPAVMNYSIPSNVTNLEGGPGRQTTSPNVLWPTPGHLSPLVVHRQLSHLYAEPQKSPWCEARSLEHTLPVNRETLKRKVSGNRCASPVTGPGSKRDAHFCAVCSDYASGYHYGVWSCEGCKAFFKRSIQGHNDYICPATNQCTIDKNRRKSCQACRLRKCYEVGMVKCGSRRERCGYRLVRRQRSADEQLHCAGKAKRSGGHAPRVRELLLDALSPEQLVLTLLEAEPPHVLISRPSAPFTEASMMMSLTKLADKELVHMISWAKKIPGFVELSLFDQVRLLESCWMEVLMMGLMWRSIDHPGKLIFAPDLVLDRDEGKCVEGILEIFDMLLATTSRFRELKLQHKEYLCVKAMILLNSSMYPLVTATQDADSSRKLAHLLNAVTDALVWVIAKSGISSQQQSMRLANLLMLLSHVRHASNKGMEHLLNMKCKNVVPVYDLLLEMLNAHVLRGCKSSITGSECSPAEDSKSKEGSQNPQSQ

COC(=O)c1cc(Cl)c(NC(C)=O)cc1OC
inactive: [1] | [2] | [3] | [4] | [5] | [6] | [7] | [8] | [9] | [10] | [11] | [12] | [13] | [14] | [15] | [16] | [17]

CCCCC(CC)CCC(CC(C)C)OS(=O)(=O)O (centres undefined)
inactive: [1] | [2] | [3] | [4] | [5] | [6] | [7] | [8] | [10] | [18] | [11] | [12] | [13] | [14] | [15] | [16] | [19] | [17]

CCCCN=C(N)N=C(N)N
inactive: [1] | [2] | [3] | [4] | [5] | [6] | [7] | [8] | [10] | [18] | [11] | [12] | [13] | [14] | [16] | [19] | [17]

COc1cc(S(N)(=O)=O)cc(C(=O)O)c1OC
inactive: [1] | [2] | [3] | [4] | [5] | [6] | [7] | [8] | [10] | [18] | [11] | [12] | [13] | [16] | [17]

BrCCOc1ccccc1
inactive: [1] | [2] | [3] | [4] | [5] | [6] | [7] | [8] | [10] | [18] | [13] | [15] | [16] | [19] | [17]

Cc1cccc(N)n1
inactive: [1] | [2] | [3] | [4] | [5] | [6] | [7] | [8] | [10] | [18] | [11] | [12] | [13] | [14] | [15] | [16] | [19] | [17]

CC(C)(Sc1cc(C(C)(C)C)c(O)c(C(C)(C)C)c1)Sc1cc(C(C)(C)C)c(O)c(C(C)(C)C)c1
inactive: [1] | [2] | [3] | [4] | [5] | [6] | [7] | [8] | [10] | [11] | [12] | [13] | [14] | [15] | [16] | [17]

CN1C(CCl)Nc2cc(Cl)c(S(N)(=O)=O)cc2S1(=O)=O (centres undefined)
inactive: [1] | [2] | [3] | [4] | [5] | [6] | [7] | [8] | [10] | [18] | [13] | [15] | [16] | [19] | [17]

C=CCOC(=O)CCCCCCCC
inactive: [1] | [2] | [3] | [4] | [5] | [6] | [7] | [8] | [10] | [18] | [13] | [14] | [15] | [16] | [19] | [17]

O=C1CCCc2c(O)cccc21
inactive: [1] | [2] | [3] | [4] | [5] | [7] | [8] | [9] | [18] | [13] | [14] | [16] | [19] | [17]

CCC(=O)OCCOc1ccccc1
inactive: [1] | [2] | [3] | [4] | [5] | [7] | [8] | [10] | [18] | [11] | [12] | [13] | [14] | [15] | [16] | [19] | [17]

CC[C@@]1(c2ccccc2)NC(=O)N(C)C1=O
inactive: [1] | [2] | [3] | [4] | [5] | [6] | [7] | [10] | [18] | [11] | [12] | [13] | [14] | [15] | [16] | [17]

Cc1ccc(O)c(C(=O)c2ccccc2)c1
inactive: [1] | [2] | [3] | [4] | [5] | [7] | [8] | [9] | [10] | [11] | [13] | [14] | [16] | [19] | [17]

CCCC(C)C(O)CC (centres undefined)
inactive: [1] | [2] | [3] | [4] | [5] | [6] | [7] | [10] | [11] | [12] | [13] | [14] | [19] | [17]

Clc1ccc2c(c1)Nc1ccccc1S2
active: [15] 7.5 µM
inactive: [1] | [2] | [3] | [4] | [5] | [7] | [8] | [9] | [18] | [11] | [12] | [13] | [16] | [19] | [17]
